In PubChem BioAssay (Tox21):
Records with an inconclusive call do not appear. A number with no mark means an inactive call. The call rests on the fitted dose curve.

experiment: qHTS assay to identify small molecule agonists of the AP-1 signaling pathway - cell viability counter screen (AID 1159525); details: ME-180 AP-1-bla cells viability, ATP luminescence, 5 h; series mostly up to 76.8 µM; viability change, negative = cytotoxic: at the top concentration; further: nearly all actives have a fitted effect of over 55% in size
Procedure, shortened: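 ME-180 AP-1-bla, 2500 cells/well, Opti-MEM + 0.5% dialyzed FBS; overnight 37 °C; cpd 15-pt titration, 5 h 37 °C; CellTiter-Glo 30 min RT; luminescence read; normalised to TOAB and DMSO controls.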

Row | Structure (SMILES) | viability change, negative = cytotoxic
1 | O=C(O)CCSSCCC(=O)O | 0.482%
2 | COc1ccc(-c2cc(=O)c3c(O)cc(O[C@@H]4O[C@H](CO[C@@H]5O[C@@H](C)[C@H](O)[C@@H](O)[C@H]5O)[C@@H](O)[C@H](O)[C@H]4O)cc3o2)cc1O | -0.827% [at 35.3 µM]
3 | NNc1nnc(NN)c2ccccc12 | -7.05% [at 35.3 µM]
4 | O=C(CS(=O)Cc1ccco1)NC/C=C\COc1cc(CN2CCCCC2)ccn1 (stereo not drawn) | -0.608% [at 35.3 µM]
5 | COc1cc(N)ccc1C | -13.4%
6 | COc1ccc(S(=O)(=O)N2c3ccc(Cl)cc3[C@@](O)(c3ccccc3Cl)[C@H]2C(=O)N2CCC[C@@H]2C(N)=O)cc1OC | -13.1% [at 35.3 µM]
7 | Cc1ccc2c(c1)OCC(=O)CO2 | -8.56%
8 | Cc1nc2n(c(=O)c1CCN1CCC(c3noc4cc(F)ccc34)CC1)CCC[C@H]2O | 2.97% [at 15.8 µM]
9 | CC(CN)CC(C)(C)CCN (stereo not drawn) | 4.35% [at 200 µM]
10 | COC(=O)c1ccccc1C(=O)c1ccc(OCCN2CCCCC2)cc1 | 1.72% [at 35.3 µM]
11 | Nc1nnc(-c2cccc(Cl)c2Cl)c(N)n1 | 8.39% [at 35.3 µM]
12 | O=C1c2ccccc2C(=O)C1c1ccccc1 | 0.616% [at 35.3 µM]
13 | CCCCOC(=O)c1ccccc1 | 2.74%
